Among the data in PubChem BioAssay AID504834 (National Center for Advancing Translational Sciences (NCATS), 2011) are Potency values, retold here.

Each structure is given as a SMILES string. Among all 320,000 compounds or so, about 22,000 (6.9%) were called active. Entries that show only a call come without a potency. Roughly 27% stayed inconclusive and do not appear here. This is one part of a sample in which actives are shown more often than they occur. The call rests on the fitted dose curve; in most records, active means well fitted inhibition curve with a large enough effect; inconclusive means small, poorly fitted or top-dose-only effect, or another doubt; inactive means no such curve, though single readings can be large or run the other way.
Potency means the concentration at half of the fitted maximal effect.

The assay in a line: Primary qHTS for delayed death inhibitors of the malarial parasite plastid, 96 hour incubation. To be noted: P. falciparum luciferase reporter growth; series mostly up to 28.7 µM. The method, boiled down:
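96 h incubation, 37 C, 5% CO2, of luciferase-reporter P. falciparum-infected RBCs (2% hematocrit, 0.05% parasitemia final) with test compounds; endpoint luminescence.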
On the technique in general: In qHTS, concentration-response curves come from the screen itself.
With `Nc1c(Cl)cc(S(N)(=O)=O)cc1S(N)(=O)=O`, the Potency entry was “inactive”. Under `CC(=O)c1c(C)oc2ccc(NS(=O)(=O)c3ccc(C(=O)O)cc3)cc12` stands “inactive”. `CC(=O)c1ccc(NC(=O)Cn2c(=O)oc3ccccc32)cc1`: the Potency entry was “inactive”. Under `Cc1ccccc1-n1nc(C)c2cc(C(=O)NC3CC3)sc21` stands 5.22 µM (active); under `CS(=O)(=O)c1ccccc1C(=O)Nc1ccc2sccc2c1`, “inactive”; under `COc1ccc(S(=O)(=O)NCC(=O)NCc2cc(=O)n(C)c(=O)n2C)cc1F`, “inactive”. With `CC1CCCCN1S(=O)(=O)c1ccc(S(=O)(=O)N(CC(=O)Nc2ccccc2)Cc2cccs2)cc1` (stereo unspecified), the Potency is 4.65 µM (active). As to `CCCc1cc(-c2n[nH]c(=S)n2CC)c2ccccc2n1`, the Potency was 1.65 µM (active). Under `COc1ccc(N2C(=O)C(Cc3ccccc3)NC2=S)cc1` (stereo unspecified) stands “inactive”. Regarding `CCOC(=O)c1cc2c(n(-c3ccc(C)cc3)c1=O)CCCC2=O`, the Potency entry is “inactive”.

As to `Cc1cc(=O)[nH]c(N/N=C/c2c(C)nn(-c3ccccc3Cl)c2Cl)n1`, the Potency was 2.94 µM (active).

For the compound `COc1cccc2sc(NNC(=O)c3nc4ccccc4s3)nc12`, the Potency is 9.28 µM (active). To `COc1cccc(N(CC(=O)N2CCc3ccccc3C2)S(C)(=O)=O)c1` belongs “inactive”; to `Cc1c(C)c(C)c(S(=O)(=O)N2CCC3(CC2)OCCO3)c(C)c1C`, “inactive”; to `O=C(NCc1ccc(F)cc1)C1CCN(C(=O)Nc2ccc(F)cc2)CC1`, “inactive”. `O=C(C[n+]1ccccc1)N/N=C/c1ccc(O)cc1`: the Potency result is “inactive”. To `Cc1ccc(NC(=O)CN2CCc3ccccc3C2)cc1C` belongs “inactive”; to `COc1ccc(C(=O)/C=C/c2cccnc2)c(OC)c1`, “inactive”; to `COc1ccc(-n2nnnc2CNC(=O)c2ccc3ccccc3c2)cc1`, “inactive”. To `O=C1c2ccccc2C(Nc2ccc3c(c2)OCCO3)N1Cc1ccco1` (stereo unspecified) belongs 4.65 µM (active); to `O=C(N/N=C/c1ccc([N+](=O)[O-])o1)c1cc([N+](=O)[O-])cc([N+](=O)[O-])c1O`, “inactive”; to `COC(=O)c1ccc(C(=O)OC)c(NC(=S)N2CCCCC2)c1`, “inactive”. Consider `CN(C)CCNc1ccc(-c2n[nH]c(=O)c3ccccc23)cc1[N+](=O)[O-]`, for which the Potency result is “inactive”. Regarding `COc1ccc(CCn2c(-c3ccco3)nc3nc4ccccc4nc32)cc1OC`, the Potency result was “inactive”.

Regarding `CCN(CC(=O)Nc1cc(Cl)ccc1C)C(=O)Cn1c(=O)cnc2ccccc21`, the Potency entry is “inactive”. To `COc1ccc(CC(=O)Nc2c(C(N)=O)oc3ccccc23)cc1` belongs “inactive”; to `NC(=O)c1nnsc1-c1ccc(-c2snnc2C(N)=O)cc1`, “inactive”; to `O=C(Nc1cccc(Cl)c1)OCc1ccccn1`, “inactive”. Regarding `Cc1ccc(CNC(=O)CCN2C(=O)[C@@H]3Cc4ccccc4CN3C2=O)cc1`, the Potency entry is “inactive”. To `Cc1cnc(CN(C)C(=O)CC2C(=O)NCCN2Cc2cccc(F)c2F)[nH]1` (stereo unspecified) belongs “inactive”; to `COC(=O)c1c(C)[nH]c(C(=O)NCCc2ccc(S(N)(=O)=O)cc2)c1C`, “inactive”. Under `CCCN1CCN(CCCNC(=O)CN2C(=O)COc3ccccc32)CC1` stands “inactive”; under `OCC[C@H]1C[C@H](O)[C@@H](O)[C@]2(CCc3ccccc3O2)O1`, “inactive”. For the compound `COc1ccccc1CN(C)C(=O)C1(c2ccc(Cl)cc2)CC1`, the Potency is 9.28 µM (active).

As for `Cc1cc(C)n2nc(C(=O)OC(C)C(=O)c3cc(C)c(C)cc3C)nc2n1` (stereo unspecified), the Potency entry was “inactive”. Under `Cc1noc(/C=C/c2ccco2)c1S(=O)(=O)N1CCC(C(=O)N2CCc3ccccc32)CC1` stands “inactive”; under `Cc1ccc(C(=O)NCCNC(=O)c2cnccn2)cc1`, “inactive”. To `CCOc1cc(C(=O)N2CCc3cc(OC)c(OC)cc3C2)ccc1OC(F)F` belongs 5.86 µM (active); to `CCOC(=O)N1CCN(S(=O)(=O)N2CCCC(C(=O)NCCCN3CCC(C)CC3)C2)CC1` (stereo unspecified), “inactive”. Under `Cc1nc(-c2ccc([N+](=O)[O-])cc2)c(-c2ccccc2)o1` stands “inactive”; under `O=S(=O)(/C=C/c1ccccc1)N1CCNCC1`, “inactive”. On to `COc1ccc(NC(C(=O)Nc2cccc(C(C)=O)c2)c2ccccc2)cc1` (stereo unspecified), for which the Potency result is “inactive”. Under `Cc1ccc(C)c(NC(=O)CN(C)C(=O)c2ccc3ncsc3c2)c1` stands “inactive”; under `O=C(CN1CCCCC1)Nc1ccccc1Cl`, “inactive”. As for `Cc1ccc(-c2csc(NNC(=O)c3ccccc3)n2)cc1`, the Potency is 3.7 µM (active). To `O=C(O)COCC(=O)NCc1csc2ccc(Cl)cc12` belongs “inactive”; to `O=C(O)c1cc(S(=O)(=O)N(Cc2ccccc2)c2ccccc2)ccc1Cl`, “inactive”; to `CCc1nn(CC(=O)N2CCN(c3cc(C)ccc3C)CC2)c(=O)c2cc3occc3n12`, “inactive”. To `CCCNC(=O)c1cnc(-c2ccccc2)nc1-c1ccccc1` belongs “inactive”; to `CCOC(=O)N1CCC(NC(=O)C(NS(=O)(=O)c2ccc3c(c2)CCN3C(=O)CC)C(C)C)CC1` (stereo unspecified), 16.5 µM (active); to `COc1ccc(S(=O)(=O)NCCc2c[nH]c3ccccc23)cc1OC`, “inactive”.

Take `COc1ccc(C2SCCN2S(=O)(=O)c2ccccc2)cc1OC` (stereo unspecified): the Potency result was “inactive”. To `N#C/C(=C\c1ccc(-c2cccc([N+](=O)[O-])c2)o1)C(=O)NCCN1CCOCC1` belongs 10.4 µM (active); to `O=C(Nc1nnc(S(=O)(=O)N2CCOCC2)s1)c1cccc(Br)c1`, “inactive”. Under `Cc1ccc(-c2nn(-c3ccccc3)cc2C(=O)NC2CCC(O)CC2)cc1` (stereo unspecified) stands “inactive”. Under `N#CC1=C(N)OC2=C(C(=O)CCC2)C1C1CC=CCC1` (stereo unspecified) stands “inactive”; under `O=C(CC1(O)C(=O)N(CN2CCOCC2)c2ccccc21)c1ccccc1` (stereo unspecified), “inactive”. Consider `COc1cccc(NC(=O)[C@H](Cc2c[nH]c3ccccc23)NC(=O)[C@@H]2Cc3ccccc3CN2)c1`, for which the Potency is 11.7 µM (active). To `O=c1[nH]c(NCCO)nnc1Cc1ccc(Cl)cc1` belongs “inactive”; to `CCc1nn(CCCC(=O)Nc2ccc(C)cc2C)c(=O)c2cc3occc3n12`, “inactive”. To `CCOC(=O)N1CCN(Cc2nc3cc(NC(=O)CC)ccc3n2CC)CC1` belongs “inactive”; to `CCOC(=O)CSc1nc2sc3c(c2c(=O)[nH]1)CC(C)(C)OC3`, “inactive”. Under `COc1ccc(C(=O)NC2CC(C)(C)Cc3c2cnn3-c2ccccc2C)o1` (stereo unspecified) stands “inactive”; under `CCSc1nnc(SCC(=O)NNC(=O)c2ccccc2F)s1`, “inactive”. `CN=C1S/C(=C\c2c(OC)cc(OC)cc2OC)C(=O)N1C`: the Potency entry is “inactive”.

As to `CCOC(=O)N1CCN(C(=S)Nc2ccc(C)cc2C)CC1`, the Potency result is “inactive”.

With `O=C(CN(C(=O)c1nsc(Cl)c1Cl)c1cccc(F)c1)NC1CCCC1`, the Potency entry was “inactive”. Consider `COc1ccc(C2C(C#N)=C(N)N(c3ncn[nH]3)C3=C2C(=O)CCC3)cc1` (stereo unspecified), for which the Potency result is “inactive”. To `C=CCN(C(=O)Nc1ccc2c(c1)nc(C)n2C)c1ccccc1` belongs “inactive”. In the case of `CN(C(=O)c1ccccn1)c1nnc(-c2ccccn2)s1`, the Potency entry was “inactive”. To `O=C(COC(=O)/C=C/c1cn(-c2ccccc2)nc1-c1cccnc1)Nc1ccc(Cl)cc1Cl` belongs “inactive”; to `COc1cc(/C=C/CO)cc(OC)c1O[C@@H]1O[C@H](CO)[C@@H](O)[C@H](O)[C@H]1O`, “inactive”; to `O=C(/C(=C/c1cccc(Cl)c1)c1nc2ccccc2[nH]1)c1ccccc1`, 11.7 µM (active). Under `Cc1ccnc(NS(=O)(=O)c2ccc(NC(=O)c3ccc(S(=O)(=O)N4CCOCC4)cc3)cc2)n1` stands “inactive”. Under `Cc1c(S(=O)(=O)N2CC(C)CC(C)C2)c(=O)n(C)c(=O)n1C` (stereo unspecified) stands “inactive”.

For `CC1(C)C2CCC1(CS(=O)(=O)NCCc1c[nH]c3ccccc13)C(=O)C2` (stereo unspecified), the Potency entry is “inactive”. To `COc1ccccc1C(CNC(=O)c1cccc(S(=O)(=O)Nc2ccc(F)cc2)c1)N(C)C` (stereo unspecified) belongs 8.28 µM (active); to `COc1ccc(NC(=O)CN(C)C(=O)CNC(=O)C2CCCCC2)cc1`, “inactive”.

As to `COc1ccc(N(C)C(=O)CCS(=O)(=O)c2cccc3nsnc23)cc1`, the Potency entry is “inactive”.

Regarding `O=C1C2C3C=CC(C4CC34)C2C(=O)N1/N=C/c1ccc(-c2ccccc2[N+](=O)[O-])o1` (stereo unspecified), the Potency is 13.1 µM (active). Under `CCCCc1ccc(NC(=S)NCCCN2CCOCC2)cc1` stands “inactive”; under `CN1C(=O)c2ccccc2C(C(=O)NCCCN2CCCC2)C1c1c[nH]c2ccccc12` (stereo unspecified), 10.4 µM (active); under `O=[N+]([O-])c1ccccc1N/N=C1\CCc2ccccc21`, “inactive”.

As to `CCc1ccc(NC(=O)CSc2nc3ccccc3c(=O)n2CCN2CCOCC2)cc1`, the Potency entry is “inactive”. Under `Cc1ccccc1NC(=O)NCC1CCN(Cc2cccc(Cl)c2)CC1` stands “inactive”; under `COc1ccc(NC(=O)CCN2CCCC2)c(OC)c1`, “inactive”; under `Cc1c(C(N)=O)sc2ncn(CCOc3ccccc3)c(=O)c12`, “inactive”. To `O=C(Nc1ccn(Cc2ccc(F)cc2)n1)c1ccncc1` belongs 9.28 µM (active); to `CCn1c(=O)c([N+](=O)[O-])c(NCc2ccc3c(c2)OCO3)c2ccccc21`, “inactive”; to `CN(C1CCS(=O)(=O)C1)S(=O)(=O)c1ccc2ccccc2c1` (stereo unspecified), “inactive”.

As to `COc1cc(CNCc2ccc(OC)c3ccccc23)cc(OC)c1OC`, the Potency result was “inactive”. To `COc1cccc(CN(C)CC(=O)Nc2sc3c(c2C#N)CCC3)c1` belongs “inactive”.

On to `CC(C)CC(=O)Nc1cc(C(F)(F)F)ccc1N1CCOCC1`, for which the Potency entry is “inactive”. In the case of `Cc1ccc(NC(=O)Cc2nc(COC(=O)C(C)NS(=O)(=O)c3ccc(C)cc3)cs2)cc1` (stereo unspecified), the Potency result is “inactive”.

Consider `COCC(=O)N1CCc2ccc(NC(=O)c3ccccc3Cl)cc2C1`, for which the Potency entry is “inactive”. To `CCOc1ccc(N2CC(C(=O)NCCN3C(=O)S/C(=C\c4cccnc4)C3=O)CC2=O)cc1` (stereo unspecified) belongs “inactive”. To `CCOC(=O)Cc1csc(NC(=O)CSc2ccc(Br)cc2)n1` belongs 2.62 µM (active); to `CCOc1ccc(S(=O)(=O)NCCSc2ccccc2)cc1`, “inactive”.

For the compound `C=CCn1c(Oc2ccc(C(=O)OC)cc2)nc2c1c(=O)n(C)c(=O)n2C`, the Potency is 5.86 µM (active).

As for `O=c1c2cc(Br)ccc2nc(-c2cccc(Cl)c2)n1O`, the Potency entry was “inactive”. To `CCOC(=O)C1CCN(C(=O)C2CCN(S(=O)(=O)c3c(C)noc3C)CC2)CC1` belongs 4.15 µM (active). On to `O=C(NCCN1CCOCC1)c1ccc(/C=C2\Sc3ccccc3N(Cc3ccc(F)cc3)C2=O)cc1`, for which the Potency entry was “inactive”.

Turning to `Cc1cc(NC(=O)c2ccco2)c(=O)n(Cc2c(F)cccc2Cl)c1`, the Potency result was “inactive”. On to `COc1ccc(S(=O)(=O)N2CCOCC2)c(C)c1C`, for which the Potency entry is “inactive”. Under `CC1(C)CC(=O)CC2(C1)NCC(c1ccccc1Cl)c1c2[nH]c2ccccc12` (stereo unspecified) stands 9.28 µM (active). With `CCCn1c(=O)c(C(=O)Nc2cc(C)ccn2)c(O)c2ccccc21`, the Potency result was “inactive”.
